Test results as given in the supplement of paper PMC10646978.
± gives the standard deviation.

Assays:
Conditions in all cases: modulator concentration 10 µM
[1] = system: RAW-Dual (murine macrophage reporter line); experiment: NF-kB reporter (SEAP) activity fold change vs agonist alone; higher = enhanced NF-kB activity
Summary of the method: (§1)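 RAW-Dual murine macrophage reporter cells were plated at 50 000 per well in 384-well plates, pin-transferred compound to 10 μM final, and pre-incubated for 1 hour at 37 °C before a PRR agonist was added and the cells incubated overnight. NF-κB activity was read from supernatant SEAP with QUANTI-Blue at 620 nm absorbance, and IRF activity from Lucia luciferase with QUANTI-Luc by luminescence. Each signal was expressed as fold change by dividing by the mean agonist-only control on the same plate. Two replicate plates were averaged, with errors obtained by propagation.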

[2] = system: RAW-Dual (murine macrophage reporter line); experiment: IRF reporter (Lucia luciferase) activity fold change vs agonist alone; higher = enhanced IRF activity
Summary of the method: as §1

[3] = system: RAW-Dual (murine macrophage reporter line); experiment: viability score (confluency relative to resting cells, overnight) (fraction); higher = more viable, active = viable (0.7 or more)
Summary of the method: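 A compound met the cutoff when both of two confluency masks exceeded 70% of resting cells. Those masks were made with IncuCyte software from IncuCyte images of RAW-Dual macrophages treated overnight at 10 μM final. This is the basis of the viability score, which is confluency relative to resting cells.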

[4] = agonist: CpG ODN 1826 0.5 ug/mL

| SMILES | NF-kB reporter [1, 4] | NF-kB reporter ([1]; agonist: LPS 0.1 ug/mL) | NF-kB reporter ([1]; agonist: MPLA […]) | IRF reporter ([2]; agonist: 3'3'-cGAMP 10 ug/mL) | IRF reporter ([2]; agonist: LPS 0.1 ug/mL) | IRF reporter ([2]; agonist: MPLA […]) | viability score [3] |
| --- | --- | --- | --- | --- | --- | --- | --- |
| O=C(O)CCCCCN1C(=O)c2cccc3cccc(c23)C1=O | 0.97 ± 0.055 | 1.05 ± 0.094 | 0.948 ± 0.06 | 0.989 ± 0.05 | 1.35 ± 0.092 | 1.11 ± 0.1 | 1.01 (active) |
| COC(=O)C1=C(C)NC(=O)NC1c1ccc(Cl)c(Cl)c1 (stereo unspecified) | 0.979 ± 0.11 | 1.03 ± 0.067 | 0.951 ± 0.04 | 0.992 ± 0.16 | 1.05 ± 0.1 | 0.964 ± 0.24 | 1 (active) |
| Cc1ccc(NC(=O)c2ccc(CN3CCN(C)CC3)cc2)cc1Nc1nc(-c2cccnc2)cs1 | 0.228 ± 0.018 | 1.18 ± 0.067 | 1.74 ± 0.17 | 0.414 ± 0.051 | 0.703 ± 0.051 | 0.691 ± 0.058 | 0.981 (active) |
| CCOC(=O)C(CCc1ccccc1)NC(C)C(=O)N1C(C(=O)O)CC2CCCC21 (stereo unspecified) | 1.01 ± 0.28 | 0.998 ± 0.068 | 1.07 ± 0.072 | 0.878 ± 0.055 | 1.28 ± 0.21 | 1.34 ± 0.23 | 0.989 (active) |
| N#C[C@@H]1CCCN1C(=O)CNC12CC3CC(CC(O)(C3)C1)C2 | 0.79 ± 0.14 | 0.851 ± 0.15 | 0.862 ± 0.048 | 0.863 ± 0.06 | 1.05 ± 0.18 | 1.11 ± 0.21 | 0.993 (active) |
| CN1CCN(C(=O)N2CCC3(CC2)CC3(F)F)CC1 | 1.1 ± 0.07 | 0.939 ± 0.12 | 0.974 ± 0.025 | 0.894 ± 0.035 | 0.914 ± 0.086 | 0.815 ± 0.086 | 0.996 (active) |
| CC(C)NCC(O)COc1ccc(CCOCC2CC2)cc1.Cl (stereo unspecified) | 0.952 ± 0.13 | 1.2 ± 0.25 | 0.968 ± 0.068 | 0.907 ± 0.032 | 1.57 ± 0.17 | 1.31 ± 0.1 | 0.981 (active) |
| Cc1c(Cl)cccc1NC(=O)C(Cl)=Cc1ccccc1 | 0.757 ± 0.082 | 0.929 ± 0.11 | 1.07 ± 0.095 | 0.799 ± 0.04 | 1.13 ± 0.068 | 1.25 ± 0.11 | 1.01 (active) |
| COc1ccc(N2CCN(C(=O)Cc3csc(NC(=O)Nc4ccccc4OC)n3)CC2)cc1 | 0.911 ± 0.069 | 1.03 ± 0.1 | 0.884 ± 0.036 | 0.784 ± 0.043 | 0.922 ± 0.073 | 0.48 ± 0.042 | 0.983 (active) |
| Cc1ccc(CN2C3=NCCCN3c3ccccc32)cc1.Cl | 0.294 ± 0.047 | 1.25 ± 0.13 | 1.32 ± 0.17 | 0.881 ± 0.026 | 1.27 ± 0.17 | 1.34 ± 0.2 | 0.999 (active) |
| Ic1ccc(N=Cc2ccc(C=Nc3ccc(I)cc3)cc2)cc1 | 1.03 ± 0.081 | 0.868 ± 0.083 | 0.997 ± 0.097 | 0.954 ± 0.038 | 1.24 ± 0.19 | 1.44 ± 0.23 | 1.02 (active) |
| O=C(O)CCn1c2c(c3ccccc31)C[C@H](NS(=O)(=O)c1ccc(F)cc1)CC2 | 1.13 ± 0.27 | 0.94 ± 0.061 | 0.947 ± 0.06 | 0.879 ± 0.072 | 1.2 ± 0.29 | 1.1 ± 0.12 | 1 (active) |
| O=C(C=Cc1ccccc1)NC(NC(=S)Nc1cccc(O)c1)C(Cl)(Cl)Cl (stereo unspecified) | 0.835 ± 0.074 | 0.803 ± 0.1 | 0.972 ± 0.099 | 0.737 ± 0.024 | 1.25 ± 0.23 | 1.3 ± 0.28 | 1.03 (active) |
